28 compounds from PubChem BioAssay (NCATS) can be followed below.

The structures appear in SMILES notation. Results filed as inconclusive are left out. Values without a mark were called inactive. Activity calls are given as the source filed them. Calls follow the shape of the dose curve; as a rule, active = well fitted inhibition curve with a large enough effect; inconclusive = small, poorly fitted or top-dose-only effect; inactive = flat fitted curve, though single readings scatter.
Potency is read from the fitted curve at half-maximal effect.

The nature of this assay: Cytometry Cell-Based qHTS for Inhibitors of the mTORC1 Signaling Pathway in MEF cells (AID 2668).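 As to activity change, negative = inhibition: Tsc2-/- p53-/- mouse embryonic fibroblasts stably re-expressing wild-type Tsc2; percent cells positive for phospho-rpS6 Ser235/236 relative to propidium iodide stain.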 As to conditions: mTORC1 pathway readout; series mostly up to 38.3 µM; activity change, negative = inhibition: at the top concentration. The source says: NIH Molecular Libraries Probe Production Centers Network [MLPCN]
NIH Chemical Genomics Center [NCGC]
Assay Submitter (PI): Blenis, John; Hoffman, Greg; Harvard University
NCGC Assay Overview: The mammalian target of rapamycin (mTOR) is an intracellular serine/threonine kinase Aberrant regulation of mTOR signaling plays a causative role in a number of human diseases, including cancer, benign tumors such as lymphangioleiomyomatosis (LAM) and Tuberous Sclerosis Complex (TSC), and metabolic diseases such as diabetes and obesity. This project aims to identify inhibitors of ribosomal protein S6 (rpS6) phosphorylation. The phosphorylation of rpS6 is a key event downstream of mTOR activation. The assay uses a phospho-specific antibody of phospho-rpS6 to detect inhibitors of mTOR activation. Mutations in the Tsc1 and Tsc2 genes are the underlying genetic lesions responsible for TSC, causing constitutive activation of the mTORC1 pathway and leading to profound effects on cell metabolism. Aberrant metabolism in cancer has recently received significant attention as a target to develop therapeutic agents in the treatment of cancer.1 As Tsc2-/- cells have lost the ability to respond to energy and growth factor deprivation, these cells are unable to properly down regulate cellular biosynthetic processes in response to metabolic stress, and are thus extremely sensitive to glucose deprivation-induced death.2 A central goal of this project is to explore the unique cell survival and metabolic properties of cells with Tsc1 or Tsc2 by screening for compounds that selectively target the Tsc2-/- MEFs by screening both Tsc2-/- and WT MEF cell lines. We hope to better understand these aspects of TSC physiology in order to exploit them for therapeutic benefit.
NCGC Acumen Assay Protocol:
For quantitative high throughput analysis of mTORC1 signaling, we developed a cell-based assay for immuno-fluorescence based detection of rpS6 phosphorylation on the Acumen Explorer that will be used a platform for the primary small molecule screen. Mouse embryonic fibroblasts (MEFs) are cultured in 1536-well plates using DMEM + 10% FBS. Twenty-four hrs after plating, test compounds (solubilized in DMSO) are delivered and incubated with the cells for 24 hrs at 37 degree Celsius. Following the incubation, media with compound is aspirated and the cells are fixed in 4% paraformaldehyde (PFA) containing PBS + 0.2% TX-100. Next, PFA is aspirated, cells are washed two times with PBS plus 0.2% TX-100 and the cells are blocked for 1 hr at room temperature (blocking buffer: LiCOR Blocking Buffer plus 0.2% TX-100). This is followed by aspiration and staining with Alexa-488 conjugated-phospho-rpS6 Ser235/236 antibody for 2 hours at room temperature (Cell Signaling Technology # 4803, 1:50 dilution in blocking buffer). Cells are washed two times with PBS plus 0.2% TX-100, and stained with 10 uM propidium iodide (PI) for 20-25 minutes for cell number measurement (1:500 dilution of Hoescht staining is also added for IN Cell imaging). The plates are scanned on the Acumen Explorer laser scanning instrument (TTP Labtech) using the 488nm laser for simultaneous excitation of the Alexa-488 and PI. The fluorescence emission from the Alexa-488 conjugated rpS6 phospho-235/236 antibody staining is selected using a […] band pass filter. Fluorescence emission from the PI stain is selected using a 575-640 nm band pass filter. The normalized phospho-S6 staining is calculated as the ratio of the integrated Alexa 488 intensity divided by the integrated PI intensity for the single concentration rapamycin control (7.5 nM) and DMSO columns. […] Inhibition of the pathway is defined based on the normalized phospho-S6 intensity in rapamycin treated cells. […]
As to `O=C(O)c1cccnc1Nc1cccc(C(F)(F)F)c1`, the “activity change, negative = inhibition” value is 11.7%.
`Oc1ccc2ccccc2c1SSc1c(O)ccc2ccccc12`: the “activity change, negative = inhibition” value is 6.23%.
Same read-out and setting: under `CC(=O)N1CCN(c2ccc(OC[C@H]3CO[C@](Cn4ccnc4)(c4ccc(Cl)cc4Cl)O3)cc2)CC1` stands -12.6%.
For `O=Nc1c(-c2c(O)[nH]c3cc(Br)ccc23)[nH]c2ccccc12`, the Potency is 5.21 µM (active).
Turning to `OC(CN1CCN(c2cccc(Cl)c2)CC1)C(c1ccccc1)c1ccccc1` (stereo not drawn), the “activity change, negative = inhibition” value was 5.22%.
The same measure, in the same setting: under `Nc1nc(OCc2ccccc2)c2[nH]cnc2n1` stands -15.6%; under `CC1(C)NC(=O)N(c2ccc([N+](=O)[O-])c(C(F)(F)F)c2)C1=O`, -18.7%.
On to `O=C1c2c(O)cc(O)cc2OC(c2ccc(O)c(O)c2)C1O` (stereo not drawn), for which the “activity change, negative = inhibition” value is -19.7%.
Still for that read-out and setting: as for `O=C(c1ccccc1)c1ccc2n1CCC2C(=O)O` (stereo not drawn), the figure is -0.478%; as for `CC1(C)C(=O)N(CCN2CCC(C(=O)c3ccc(F)cc3)CC2)c2ccccc21`, -23.6%.
In the case of `O=c1c(O)c(-c2ccc(O)cc2O)oc2cc(O)cc(O)c12`, the “activity change, negative = inhibition” value is 3.97%.
Same read-out and setting: under `Cc1c(OCC(F)(F)F)ccnc1CS(=O)c1nc2ccccc2[nH]1` (stereo not drawn) stands 1.1%; under `C[C@@H](N)C1CCC(C(=O)Nc2ccncc2)CC1` (stereo partly drawn), -2.9%.
Turning to `Cc1cccc(C#Cc2ccccc2)n1`, the “activity change, negative = inhibition” value was -0.156%.
Consider `O=C(CCc1ccc(O)cc1)c1c(O)cc(O)cc1O`, for which the “activity change, negative = inhibition” value was 1.6%.
In the case of `CCOC(=O)C(C)Oc1cccc2c(=O)n(CC(=O)Nc3ccc4c(c3)OCCO4)ccc12` (stereo not drawn), the “activity change, negative = inhibition” value was -2.01%.
`COc1cc2nc(N3CCN(C(=O)C4CCCO4)CC3)nc(N)c2cc1OC` (stereo not drawn): the “activity change, negative = inhibition” value was 9.92%.
Same read-out and setting: under `NCCCCNCCCN` stands 2.3%.
`O=c1ccc2ccc(O)c(O)c2o1`: the “activity change, negative = inhibition” value was 4.07%.
Same read-out and setting: under `Oc1ccc(-c2nc(-c3ccc(F)cc3)c(-c3ccncc3)[nH]2)cc1` stands 4.73%; under `COc1ccccc1N1CCN(CCN(C(=O)C2CCCCC2)c2ccccn2)CC1`, 3.56%.
For `NNc1nncc2ccccc12`, the “activity change, negative = inhibition” value is 7.68%.
Still for that read-out and setting: as for `COc1ccc2cc([C@H](C)C(=O)O)ccc2c1`, the figure is 1.27%; as for `NC(=NCc1ccccc1)NC(=O)c1nc(Cl)c(N)nc1N`, -0.758%; as for `Cc1cc(O)c2c(c1)C(=O)c1cc(O)cc(O)c1C2=O`, 0.632%.
Regarding `O=C1NC(=O)C(c2ccccc2[N+](=O)[O-])=C1Nc1ccc(O)c(Cl)c1`, the “activity change, negative = inhibition” value is -12.4%.
As for `O=c1cc(N2CCOCC2)oc2c(-c3ccccc3)cccc12`, the Potency is 4.65 µM (active).
For the compound `CN(C)CCCC1(c2ccc(F)cc2)OCc2cc(C#N)ccc21` (stereo not drawn), the “activity change, negative = inhibition” value is 12.9%.
